Hits are enriched below; roughly 5.7% of the tested compounds scored in any of these assays.
ssDAF-12 act: activates DAF-12 receptor from parasite S. stercoralis; HEK293 ssDAF-12/GRIP1 lit1-tk-luc reporter, luminescence; % of 3 µM dafachronic acid response; hit rate 1% among 370,000; AID 652126; activation, % at 6.8 µM;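 active = activation above the mean over all tested compounds plus 3 SD, cut at about 0.9% in these data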;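 also: 0% = DMSO-only wells and 100% = 3 µM delta7-dafachronic acid wells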
hcDAF12 agonist: activates DAF-12 receptor from parasite H. contortus. HEK293 hcDAF-12 lit1-tk-luc reporter, luminescence; 0% DMSO, 100% Δ7-dafachronic acid. activation, % at 6.8 µM. hit rate 1.4% among 370,000. AID 652067;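 active = activation above the mean of all tested compounds plus 3 SD, cut at about 5.5% in these data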;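 also: 100% = response to 3 µM Δ7-dafachronic acid high control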
AHR activator: activators of human aryl hydrocarbon receptor. AHR-responsive luciferase reporter cells, luminescence. activation, % at 5 µM. hit rate 2.5% among 320,000. P35869; in the data active = activation above about 47%;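 also: 0% = vehicle wells and 100% = reference agonist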
hgDAF-12 ag: agonists of H. glycines DAF-12 nuclear receptor. hit rate 1.8% among 370,000. HEK293 GAL4-hgDAF12 UAS-luciferase reporter, agonist luminescence; normalized to butyrate control. AID 687014. activation, % at 6.8 µM;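 active = activation above a cutoff set at the mean of all screened compounds plus 3 SD, cut at about 10% in these data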;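 also: 0% = DMSO wells and 100% = sodium butyrate wells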
DAX1 inh-1: inhibitors of DAX1 repression of SF-1 activated StAR promoter; HEK293T StAR-luciferase reporter, SF-1/DAX-1 repression relief; hit rate 1.1% among 370,000; inhibition, % at 6.8 µM;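 active = inhibition above the mean over all tested compounds plus 3 SD, cut at about 3.6% in these data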;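 also: 0% = DAX-1 cells with DMSO and 100% = cells lacking DAX-1 with DMSO; higher inhibition means more luminescence from relief of DAX-1 repression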
DAX1 inh-2: inhibits human nuclear receptor DAX1; P51843; HEK293 Gal4-DAX1 luciferase reporter, luminescence; inhibition, % at 6.75 µM; hit rate 0.99% among 340,000; AID 504766;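 active = inhibition above the mean over all tested compounds plus 3 SD, cut at about 4.2% in these data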;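 also: 0% = DAX1-transfected cells with DMSO and 100% = empty-vector control cells with DMSO; inhibition shows as a rise in luminescence from relieved DAX1 repression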
Target sequence (P51843 207-470 limits assumed): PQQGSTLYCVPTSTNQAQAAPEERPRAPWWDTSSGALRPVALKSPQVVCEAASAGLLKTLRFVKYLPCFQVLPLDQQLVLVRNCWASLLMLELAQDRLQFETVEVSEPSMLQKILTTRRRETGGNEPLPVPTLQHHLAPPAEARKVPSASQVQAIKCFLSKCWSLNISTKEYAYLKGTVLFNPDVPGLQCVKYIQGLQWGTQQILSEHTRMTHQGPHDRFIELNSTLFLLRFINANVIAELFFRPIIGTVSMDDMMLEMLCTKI
Active calls of the source: *; x = not tested or not shown.

SMILES	ssDAF-12 act	hcDAF12 agonist	AHR activator	hgDAF-12 ag	DAX1 inh-1	DAX1 inh-2
Cc1nnc(NC(=O)CC23CC4CC(CC(C4)C2)C3)s1	-1.7	-0.1	1.3	1.2	0.2	1.0
CC(=O)Nc1nc(C)c(-c2csc(Nc3ccc(O)cc3)n2)s1	x	x	48.9*	x	x	-1.8
COc1ccc(-c2c(NC(=O)c3ccco3)n(-c3ccccc3)nc(C)c2=O)cc1	-1.5	0.7	-0.1	-1.3	0.9	4.8*
CCOc1ccc(CCN2C(=O)C(=O)N([C@@H](CC(C)C)CN3CCC[C@H]3CN3C(=O)C(=O)NC[C@@H]3Cc3ccccc3)C[C@@H]2Cc2ccc(O)cc2)cc1	-0.8	0.3	x	0.2	3.9*	x
CN1/C(=C\C=Nc2ccc3ccccc3c2)C(C)(C)c2ccccc21	x	x	55.4*	x	x	-0.3
COc1ccc(C2CC(c3ccc(OC)c(OC)c3)=NN2S(C)(=O)=O)cc1 (centres undefined)	0.0	4.3	22.6	13.1*	1.7	4.6*
Cn1c(=O)cc(OCC(=O)N2CCCc3ccccc32)c2ccccc21	-1.6	-1.1	49.9*	-3.7	0.6	0.6
COc1cc([N+](=O)[O-])ccc1NC(=S)Nc1cccc(C(=O)O)c1	-0.9	7.0*	-0.5	5.5	1.1	0.8
COc1cccc(C(=O)Nc2cc(C(F)(F)F)ccc2Cl)c1	-0.4	-1.3	59.5*	2.9	-0.4	-0.8
Nc1ccccc1Sc1nc2ccccc2[nH]1	-0.2	8.9*	43.8	0.8	2.8	-0.1
Clc1cccc(-c2nc3c4ccccc4ccn3c2Cc2ccccc2)c1	0.8	5.0	x	1.8	0.4	x
CC(C)Sc1nnc(-c2c[nH]c3ccccc23)n1C	-0.3	1.4	6.8	4.2	0.5	1.0
COC(=O)C(Cc1ccccc1)NC(=O)c1ccc(C)cc1 (centres undefined)	1.3*	0.5	-2.2	7.1	-0.4	-0.5
CC(=O)Nc1ccc(NC(C)=C(C#N)C#N)cc1	-1.0	0.6	-1.0	-1.9	-0.2	4.3*
COc1ccc(OC)c(NC(=O)Nc2ccc(O)c3ccccc23)c1	-0.9	0.9	48.6*	-4.9	-0.7	-0.7
O=C(CNc1ccccc1)N/N=C/c1ccc2c(c1)OCO2	-1.1	-0.3	52.7*	-0.1	-0.3	-0.7
CCCc1nc2ccc(C)cn2c1Cc1cccc(F)c1	1.9*	4.5	x	10.4	3.9*	x
COC(=O)[C@]12C[C@H](CC(=O)NCc3cccc4ccccc34)C(=O)N(Cc3ccccc3)C1=C[C@H](C(C)C)O[C@@H]2C1CC1	-1.4	-0.4	x	0.2	0.3	x
Oc1ccc(O)c(Cc2nc3ccccc3s2)c1	-1.1	1.4	3.9	-2.2	-2.1	-0.9
O=C1CN(C(=O)COc2ccc(Br)cc2)c2ccccc2N1	-1.2	-1.6	8.7	-2.9	-1.5	0.9
CCOC(=O)CN1C(=O)N[C@@H](c2cccc(C(F)(F)F)c2)[C@H](C(C)=O)[C@H]1C	-1.2	0.0	-3.0	0.2	-0.7	-0.8
Cc1ccc(S(=O)(=O)NC(=NCC(=O)O)c2ccccc2)cc1	1.1*	-1.2	0.0	-3.7	0.5	0.6
O=C(Nc1ccc(Cl)c(NC(=O)c2cccs2)c1)c1ccco1	-1.9	-2.4	74.8*	0.4	0.1	2.8
Cc1cc(C)cc(-n2nnc3ccccc3c2=O)c1	-0.5	-1.4	x	8.4	-2.1	-0.8
CCOc1ccccc1-c1nc(-c2ccc(NC(=O)Cc3ccc(OC)cc3)cc2)no1	-0.8	-0.8	9.3	-0.2	-0.9	-1.5
SMILES	ssDAF-12 act	hcDAF12 agonist	AHR activator	hgDAF-12 ag	DAX1 inh-1	DAX1 inh-2
CN[C@H]1C[C@H]2c3[nH]c4c(-c5ccc6c(c5)OCO6)cccc4c3CCN2C(=O)[C@H]1[C@H](C)O	-0.1	-2.0	x	0.7	-0.1	x
O=C(N/N=C/c1cc2cc3c(cc2nc1Cl)OCCO3)c1ccccc1O	-0.8	-0.1	5.5	-0.1	0.5	0.2
Brc1ccc(CN2CCCc3nc(-c4ccccc4)ccc32)cc1	0.8	2.4	x	4.8	-1.3	x
COc1ccc(-c2nc(CN3CCN(Cc4ccccc4)CC3)c(C)o2)cc1	-1.2	-0.6	10.3	0.2	0.4	2.6
CCCc1cc(-c2nc(-c3ccc(Br)cc3)cs2)ccn1	-0.2	-1.1	47.2*	-0.2	0.2	2.6
Cc1ccc(O)c(N=Nc2ccc(S(=O)(=O)N3CCCC3)cc2)c1	-1.6	0.1	1.7	2.4	0.7	-0.2
COc1ccc(CCNC(=S)NC2CCN(Cc3ccccc3)CC2)cc1	-1.9	-2.1	5.2	-1.7	-0.8	-1.6
C=CCN(Cc1ccc(OC)c(OC)c1)C(=O)c1cc2cc(F)ccc2[nH]1	-0.5	-0.1	47.5*	0.4	-0.7	-0.4
Cc1ccc2nc(NC(=O)c3ccccn3)sc2c1	-3.6	-4.1	2.1	-13.8	-5.6	-7.7
c1ccc2occc2c1	-1.1	1.7	-0.3	-0.1	0.0	4.3*
O=C(CN1C(=O)c2cccc3cccc1c23)Nc1cccnc1	-1.2	-1.3	53.8*	0.9	-1.1	-0.1
CC(N=Cc1c(O)c2ccccc2oc1=O)C(=O)O (centres undefined)	-1.5	-0.3	2.0	11.4*	-0.3	-0.2
COc1ccc(CCNC(=O)COc2ccc(N(C)S(=O)(=O)c3ccc(Cl)cc3)cc2)cc1	-2.0	-2.1	x	-1.3	0.1	1.8
CC(C)(C)c1ccc(CC(=O)N2CCC2(C)C(=O)NCc2ccc(Cl)cc2)cc1 (centres undefined)	-1.9	-1.6	x	-1.8	-1.0	x
O=C(CSCc1nc2ccccc2[nH]1)Nc1ccccc1	-1.3	0.1	4.2	-0.1	0.5	0.7
C/C(Cc1ccccc1)=N\NC(=O)c1cccnc1	-0.3	-2.8	43.1	-1.3	0.1	-0.4
O=C(N/N=C/c1cccnc1)c1ccc2c(c1)OCCO2	-0.8	2.1	17.0	11.4*	1.4	0.9
CC(C)Oc1cccc(-c2cc(C(=O)NC(=S)N(C)c3ccccc3C(=O)O)c3ccccc3n2)c1	-1.1	-1.2	49.7*	1.6	0.1	0.0
O=C(COc1ccc(F)cc1Br)N1CCc2ccccc21	0.1	1.2	6.2	10.7*	3.0	1.9
O=C(OCC(=O)N1CCCC1=O)C1COc2ccccc2O1 (centres undefined)	-0.8	2.6	3.9	0.2	1.0	3.1
Cc1cc(C)n(-c2nc3c(c(=O)[nH]c(=O)n3C)n2Cc2ccccc2)n1	-1.4	-1.2	1.1	-0.3	-0.5	-0.5
